Measured values from the supplement of paper PMC11732987, “Enantioselective OTUD7B fragment discovery through chemoproteomics screening and high-throughput optimisation” (Communications Chemistry, 2025).

Tests used:
Test in all cases: log2 ratio of Biotin-Ahx-Ub-VS probe labelling (fragment/DMSO); higher = less target engagement (more negative = stronger competition), active = hit call of the paper (q ≤ 0.05, log2 ratio ≤ -1)
Conditions in all cases: compound concentration: 200 uM; treatment time: 3 h
ALG13 = target: T1, ALG13 (UniProt Q9NP73)
T1 sequence (whole entry): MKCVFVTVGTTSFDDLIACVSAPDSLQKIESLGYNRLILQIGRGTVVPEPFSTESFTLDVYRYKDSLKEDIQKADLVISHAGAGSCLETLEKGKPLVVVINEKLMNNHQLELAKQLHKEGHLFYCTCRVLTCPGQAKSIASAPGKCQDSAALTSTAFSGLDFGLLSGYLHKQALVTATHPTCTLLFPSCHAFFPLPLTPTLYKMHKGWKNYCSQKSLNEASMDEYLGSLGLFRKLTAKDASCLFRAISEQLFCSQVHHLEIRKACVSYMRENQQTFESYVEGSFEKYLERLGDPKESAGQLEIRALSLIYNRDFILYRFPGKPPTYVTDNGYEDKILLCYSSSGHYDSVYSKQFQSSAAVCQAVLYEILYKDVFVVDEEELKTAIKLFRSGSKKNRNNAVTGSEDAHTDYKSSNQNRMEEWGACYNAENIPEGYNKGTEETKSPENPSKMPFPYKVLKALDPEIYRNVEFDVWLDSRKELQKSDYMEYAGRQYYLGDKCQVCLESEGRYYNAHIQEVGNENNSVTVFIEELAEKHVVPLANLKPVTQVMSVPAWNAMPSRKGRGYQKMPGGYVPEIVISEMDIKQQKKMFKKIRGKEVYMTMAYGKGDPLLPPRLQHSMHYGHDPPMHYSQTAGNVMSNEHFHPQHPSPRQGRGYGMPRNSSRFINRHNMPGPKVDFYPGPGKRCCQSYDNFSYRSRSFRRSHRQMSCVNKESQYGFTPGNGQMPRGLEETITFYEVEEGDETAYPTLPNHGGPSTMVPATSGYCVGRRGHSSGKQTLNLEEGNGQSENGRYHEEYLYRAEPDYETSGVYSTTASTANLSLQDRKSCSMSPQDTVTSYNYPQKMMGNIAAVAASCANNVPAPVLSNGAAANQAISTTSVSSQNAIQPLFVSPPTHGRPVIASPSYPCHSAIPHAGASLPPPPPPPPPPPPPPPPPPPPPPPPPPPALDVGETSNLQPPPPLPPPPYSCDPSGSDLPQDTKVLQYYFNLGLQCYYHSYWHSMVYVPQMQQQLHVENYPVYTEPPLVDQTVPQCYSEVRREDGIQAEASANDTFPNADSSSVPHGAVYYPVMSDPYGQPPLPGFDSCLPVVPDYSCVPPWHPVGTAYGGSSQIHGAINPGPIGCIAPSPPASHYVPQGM
How it was run: (§1)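 Global-median-normalised Spectronaut label-free quantities were compared by unpaired t-test, and values are average log2 ratios of fragment over vehicle. Only proteins with ≥2 unique peptides were used. HEK293T lysate (495 µg per sample) was treated in triplicate with fragment at 200 µM or vehicle for 3 h and then with Biotin-Ahx-Ub-VS at 0.5 µM final for 1 h. Labelled DUBs were then NeutrAvidin-enriched, digested with LysC and trypsin, and run by diaPASEF LC-MS/MS.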

ATXN3 = ATXN3 (UniProt P54252)
Sequence of ATXN3 (P54252 whole entry): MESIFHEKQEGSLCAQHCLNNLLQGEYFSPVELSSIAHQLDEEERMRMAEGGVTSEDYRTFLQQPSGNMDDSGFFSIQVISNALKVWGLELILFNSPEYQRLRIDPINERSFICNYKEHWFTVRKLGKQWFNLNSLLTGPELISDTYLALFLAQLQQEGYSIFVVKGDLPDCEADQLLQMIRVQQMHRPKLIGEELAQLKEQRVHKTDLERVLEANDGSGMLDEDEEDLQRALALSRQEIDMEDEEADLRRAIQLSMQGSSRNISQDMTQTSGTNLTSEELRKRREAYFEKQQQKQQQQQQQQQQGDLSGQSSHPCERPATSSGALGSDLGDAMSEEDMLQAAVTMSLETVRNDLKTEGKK
How it was run: as §1

BAP1 = target: T2, BAP1 (UniProt Q92560)
T2 sequence (whole entry): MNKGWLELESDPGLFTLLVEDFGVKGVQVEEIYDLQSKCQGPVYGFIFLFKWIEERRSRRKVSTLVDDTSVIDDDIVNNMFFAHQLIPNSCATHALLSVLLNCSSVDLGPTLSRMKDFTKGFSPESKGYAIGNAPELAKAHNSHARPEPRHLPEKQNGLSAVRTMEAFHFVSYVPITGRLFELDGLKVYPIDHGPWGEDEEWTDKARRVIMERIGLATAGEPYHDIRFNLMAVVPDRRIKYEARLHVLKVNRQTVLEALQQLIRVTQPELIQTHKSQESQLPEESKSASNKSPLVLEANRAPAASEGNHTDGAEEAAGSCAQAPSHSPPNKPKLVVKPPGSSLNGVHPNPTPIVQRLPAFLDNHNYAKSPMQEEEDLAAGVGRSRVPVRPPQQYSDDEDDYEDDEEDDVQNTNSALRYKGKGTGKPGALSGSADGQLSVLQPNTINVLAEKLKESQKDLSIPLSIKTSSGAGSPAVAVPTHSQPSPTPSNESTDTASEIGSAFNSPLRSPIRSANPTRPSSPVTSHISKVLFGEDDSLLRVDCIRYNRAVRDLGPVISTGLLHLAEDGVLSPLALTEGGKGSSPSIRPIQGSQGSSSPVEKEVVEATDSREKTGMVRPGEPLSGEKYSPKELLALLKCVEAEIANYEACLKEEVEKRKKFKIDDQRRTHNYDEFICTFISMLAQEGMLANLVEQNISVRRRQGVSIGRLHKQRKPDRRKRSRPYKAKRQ
How it was run: as §1

EIF3F = EIF3F (UniProt O00303)
Sequence of EIF3F (O00303 whole entry): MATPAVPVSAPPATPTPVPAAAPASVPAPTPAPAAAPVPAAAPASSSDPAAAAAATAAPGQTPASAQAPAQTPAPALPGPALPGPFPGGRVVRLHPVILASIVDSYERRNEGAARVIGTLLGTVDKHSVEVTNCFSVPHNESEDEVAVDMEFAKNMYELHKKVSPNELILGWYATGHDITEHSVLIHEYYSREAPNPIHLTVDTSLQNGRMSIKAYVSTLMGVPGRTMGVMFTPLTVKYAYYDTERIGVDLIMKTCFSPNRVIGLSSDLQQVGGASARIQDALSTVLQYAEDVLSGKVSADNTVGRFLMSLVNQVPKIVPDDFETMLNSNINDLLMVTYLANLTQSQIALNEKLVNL
How it was run: as §1

EIF3H = EIF3H (UniProt O15372)
Sequence of EIF3H (O15372 whole entry): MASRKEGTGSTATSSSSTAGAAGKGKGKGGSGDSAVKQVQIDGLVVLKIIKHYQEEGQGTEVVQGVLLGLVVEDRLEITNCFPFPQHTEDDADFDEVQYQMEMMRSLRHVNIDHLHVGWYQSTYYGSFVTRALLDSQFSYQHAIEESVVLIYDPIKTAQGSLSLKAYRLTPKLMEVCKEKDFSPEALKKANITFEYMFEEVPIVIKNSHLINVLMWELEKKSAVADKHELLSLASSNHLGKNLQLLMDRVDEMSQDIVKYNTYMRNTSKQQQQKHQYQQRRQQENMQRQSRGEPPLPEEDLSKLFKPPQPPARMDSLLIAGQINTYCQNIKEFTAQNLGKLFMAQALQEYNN
How it was run: as §1

FAM105A = target: T3, FAM105A (UniProt Q9NUU6)
T3 sequence (whole entry): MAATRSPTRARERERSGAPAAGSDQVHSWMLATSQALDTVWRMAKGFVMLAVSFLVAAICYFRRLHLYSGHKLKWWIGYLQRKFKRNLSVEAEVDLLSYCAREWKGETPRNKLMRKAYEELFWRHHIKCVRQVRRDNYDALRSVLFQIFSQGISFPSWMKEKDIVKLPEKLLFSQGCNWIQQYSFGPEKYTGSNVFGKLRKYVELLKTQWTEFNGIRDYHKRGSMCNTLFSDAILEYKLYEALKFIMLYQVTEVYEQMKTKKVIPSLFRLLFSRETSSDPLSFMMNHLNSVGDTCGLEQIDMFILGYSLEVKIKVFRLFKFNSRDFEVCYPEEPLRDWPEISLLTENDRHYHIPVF
How it was run: as §1

OTUB1 = OTUB1 (UniProt Q96FW1)
Sequence of OTUB1 (Q96FW1 whole entry): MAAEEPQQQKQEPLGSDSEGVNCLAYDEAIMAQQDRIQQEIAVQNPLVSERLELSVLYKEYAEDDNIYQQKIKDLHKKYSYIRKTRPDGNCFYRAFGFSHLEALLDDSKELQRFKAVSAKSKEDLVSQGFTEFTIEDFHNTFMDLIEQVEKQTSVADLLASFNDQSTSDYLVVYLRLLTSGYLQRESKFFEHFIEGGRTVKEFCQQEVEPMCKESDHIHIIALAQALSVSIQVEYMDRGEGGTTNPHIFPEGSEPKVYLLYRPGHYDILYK
How it was run: as §1

OTUD4 = target: T4, OTUD4 (UniProt Q01804)
T4 sequence (whole entry): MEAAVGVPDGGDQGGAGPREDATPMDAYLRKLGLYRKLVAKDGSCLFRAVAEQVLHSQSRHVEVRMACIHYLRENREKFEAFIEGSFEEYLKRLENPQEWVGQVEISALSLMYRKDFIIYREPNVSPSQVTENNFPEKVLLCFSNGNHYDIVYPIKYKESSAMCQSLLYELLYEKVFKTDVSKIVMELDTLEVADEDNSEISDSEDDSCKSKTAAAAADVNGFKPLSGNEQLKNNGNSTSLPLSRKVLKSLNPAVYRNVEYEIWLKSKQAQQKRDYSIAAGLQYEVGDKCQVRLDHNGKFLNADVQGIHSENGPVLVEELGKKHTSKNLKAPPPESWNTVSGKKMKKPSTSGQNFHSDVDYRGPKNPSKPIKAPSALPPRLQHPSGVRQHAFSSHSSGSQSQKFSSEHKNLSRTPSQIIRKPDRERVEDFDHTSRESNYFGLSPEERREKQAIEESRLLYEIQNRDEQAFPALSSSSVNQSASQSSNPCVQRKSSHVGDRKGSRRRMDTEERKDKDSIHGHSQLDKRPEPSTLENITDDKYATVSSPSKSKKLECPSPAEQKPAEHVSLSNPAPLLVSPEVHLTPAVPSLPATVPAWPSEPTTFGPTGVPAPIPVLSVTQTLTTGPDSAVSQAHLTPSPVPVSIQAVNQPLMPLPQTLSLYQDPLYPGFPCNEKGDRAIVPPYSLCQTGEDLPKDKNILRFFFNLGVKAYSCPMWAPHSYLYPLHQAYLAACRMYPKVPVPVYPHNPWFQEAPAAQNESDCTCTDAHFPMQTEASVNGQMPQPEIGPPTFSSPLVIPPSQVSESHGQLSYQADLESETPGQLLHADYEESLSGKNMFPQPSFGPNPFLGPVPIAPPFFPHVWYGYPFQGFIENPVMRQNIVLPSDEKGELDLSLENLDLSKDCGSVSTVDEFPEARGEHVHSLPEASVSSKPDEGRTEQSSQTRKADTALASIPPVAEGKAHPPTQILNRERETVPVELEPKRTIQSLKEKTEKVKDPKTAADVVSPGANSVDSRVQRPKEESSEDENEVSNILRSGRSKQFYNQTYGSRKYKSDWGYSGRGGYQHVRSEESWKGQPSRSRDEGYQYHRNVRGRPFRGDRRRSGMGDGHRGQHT
How it was run: as §1

OTUD5 = target: T5, OTUD5 (UniProt Q96G74)
T5 sequence (whole entry): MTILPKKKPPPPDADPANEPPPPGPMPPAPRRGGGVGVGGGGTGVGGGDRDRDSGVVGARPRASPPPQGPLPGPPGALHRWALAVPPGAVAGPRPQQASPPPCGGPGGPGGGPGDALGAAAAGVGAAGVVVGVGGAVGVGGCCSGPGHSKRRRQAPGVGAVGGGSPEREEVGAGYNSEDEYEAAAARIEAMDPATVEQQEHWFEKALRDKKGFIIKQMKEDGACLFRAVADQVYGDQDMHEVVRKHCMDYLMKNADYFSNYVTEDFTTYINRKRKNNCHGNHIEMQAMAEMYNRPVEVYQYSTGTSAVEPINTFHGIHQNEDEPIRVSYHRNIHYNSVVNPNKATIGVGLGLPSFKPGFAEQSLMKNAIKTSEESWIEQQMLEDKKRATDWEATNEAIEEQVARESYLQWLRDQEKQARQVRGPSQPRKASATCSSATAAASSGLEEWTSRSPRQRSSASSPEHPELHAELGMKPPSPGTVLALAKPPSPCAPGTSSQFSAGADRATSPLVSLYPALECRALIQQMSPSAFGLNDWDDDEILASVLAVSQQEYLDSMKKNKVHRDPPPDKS
How it was run: as §1

Measured: log2 ratio of Biotin-Ahx-Ub-VS probe labelling

O=C(CCl)NCCc1ccc2c(c1)OCCO2
active: BAP1 -1.7
inactive: ALG13 -0.0432 | ATXN3 -0.16 | EIF3F -0.184 | EIF3H 0.186 | FAM105A 0.307 | OTUB1 -0.173 | OTUD4 -0.539 | OTUD5 -0.693
